The values below come from ChEMBL document CHEMBL3433997, “St. Jude Leishmania screening dataset” (2016).

SMILES strings stand for the structures.

As usually defined, the inhibition is the change of the read-out against control, counted positive when it falls.

What all share (type): functional
In experiment [1] the target is Solute carrier family 2, facilitated glucose transporter member 1 (Homo sapiens) (UniProt P11166). In words: ST_JUDE_LEISH: Cytotoxicity at 2uM final concentration against transgenic Leishmania Mexicana promastigotes LmGLUT1 that are glucose transport deficient and complemented with the human glucose transporter GLUT1. Activity is measured by DNA content using SYBR green in vitro.
Chain of Solute carrier family 2, facilitated glucose transporter member 1 (Homo sapiens) (P11166 whole entry): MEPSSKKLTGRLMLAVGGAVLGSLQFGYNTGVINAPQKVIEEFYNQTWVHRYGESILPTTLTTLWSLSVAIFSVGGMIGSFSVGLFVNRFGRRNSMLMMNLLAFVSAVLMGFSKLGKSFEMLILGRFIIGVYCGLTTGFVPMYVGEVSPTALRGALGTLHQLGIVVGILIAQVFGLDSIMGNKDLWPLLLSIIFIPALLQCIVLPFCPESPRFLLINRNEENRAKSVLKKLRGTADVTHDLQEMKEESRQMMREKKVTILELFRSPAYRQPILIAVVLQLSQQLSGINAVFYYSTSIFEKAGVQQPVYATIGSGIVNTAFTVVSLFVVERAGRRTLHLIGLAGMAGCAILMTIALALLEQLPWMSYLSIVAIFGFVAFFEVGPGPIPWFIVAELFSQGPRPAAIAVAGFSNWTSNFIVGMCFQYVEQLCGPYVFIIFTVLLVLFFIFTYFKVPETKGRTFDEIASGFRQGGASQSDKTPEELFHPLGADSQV

The target in experiment [2] is Hexose transporter 1 (Plasmodium falciparum) (UniProt O97467). Nature of the experiment: ST_JUDE_LEISH: Cytotoxicity at 2uM final concentration against transgenic Leishmania Mexicana promastigotes LmPfHT that are glucose transport deficient and complemented with the Plasmodium falciparum hexose transporter. Activity is measured by DNA content using SYBR green in vitro.

For experiment [3], the target named is Glucose transporter (Leishmania mexicana) (UniProt O61059). Nature of the experiment: ST_JUDE_LEISH: Cytotoxicity at 2uM final concentration against transgenic Leishmania Mexicana promastigotes LmGT2 that are glucose transport deficient and complemented with the L. Mexicana glucose transporter 2. Activity is measured by DNA content using SYBR green in vitro.

As for `COc1ccc2nccc([C@@H](O)CN3CCC(NC(=O)C(c4cccs4)N4CCN(c5ccc(F)cc5)CC4)CC3)c2c1` (stereo partly drawn), the inhibition in experiment [1] was 5%; in experiment [2], 3.71%; in experiment [3], 4.65%.

As for `COC(=O)c1cc(C(=O)CN(Cc2ccccc2)C(C)C)ccc1O`, the inhibition in experiment [1] was 4.78%; in experiment [2], 5.9%; in experiment [3], 4.16%.

As for `CC1(C)NC(N)=NC(=N)N1OCCCO`, the inhibition in experiment [1] was -0.7%; in experiment [2], -0.74%; in experiment [3] it was -1.67%.

Take `CC1(C)N=C(N)N=C(NOCc2ccc(Cl)c(Cl)c2)N1`: the inhibition was determined as 1.06% in experiment [1], 1.13% in experiment [2] and 1.84% in experiment [3].

Take `O=C(Nc1ccc(C(F)(F)F)cc1)NC1CCN(c2ccnc3ccccc23)CC1`: the inhibition in experiment [1] was 4.74%; in experiment [2] it was 3.35%; in experiment [3] it was -3.98%.

As for `O=C(c1cc(-c2ccccc2O)on1)N1CCN(C(c2ccccc2)c2ccccc2)CC1`, the figures for the inhibition in experiment [1], in experiment [2] and in experiment [3] were -0.36%, -0.36% and 0.34%, respectively.

With `Nc1nccc2ccc(-c3cccc(OCc4ccccc4)c3)cc12`, the inhibition in experiment [1] was 1.85%; in experiment [2] it was 2.5%; in experiment [3], -2.03%.

Turning to `Oc1cc2c(cc1CN1CCN(Cc3ccc(Cl)s3)CC1)CCC2`, the inhibition in experiment [1] stood at 2.02%; in experiment [2], 4.66%; in experiment [3] it was 1.82%.

With `CCN(CC)CCN(Cc1ccc(-c2ccc(C(F)(F)F)cc2)cc1)C(=O)Cn1c(CCc2c(F)ccc(F)c2F)nc(=O)c2ccccc21`, the inhibition in experiment [1] amounted to 0.63%; in experiment [2], 1.87%; in experiment [3] it was 1.43%.

For `CCOC(=O)c1cccc(NC(=O)Nc2cccc(-c3ncc(OCCCN)c4c3nc(-c3nonc3N)n4CC)c2)c1`, the inhibition in experiment [1] stood at 2.41%; in experiment [2], 3.25%; in experiment [3] it was 3.37%.

On to `Cc1cccc(C(=O)Nc2ccnc(N3CCC(N(C)Cc4ccccc4)CC3)c2)c1`, for which the inhibition is -1.46% in experiment [1], -0.98% in experiment [2] and -0.83% in experiment [3].

On to `Cc1cc(NC(=O)Nc2ccc3ncccc3c2)c2ccccc2n1`, for which the inhibition is 4.47% in experiment [1], 3.97% in experiment [2] and 1.94% in experiment [3].

As for `N#Cc1ccc(N2CCN(Cc3cccc(-c4ccc(-c5nc6cc(C(F)(F)F)ccc6[nH]5)s4)c3)CC2)nc1`, the inhibition in experiment [1] is 0.46%; in experiment [2], 1.1%; in experiment [3], 0.57%.

For `COc1cc(Nc2nccc(-c3c(-c4cccc(NC(=O)c5c(F)cccc5F)c4)nn4ccccc34)n2)cc(OC)c1OC`, the inhibition in experiment [1] is 20.8%; in experiment [2] it was 24.9%; in experiment [3] it was 8.03%.

As to `COc1cccc(C(=O)Nc2nonc2-c2ccc(OC)c(OC)c2)c1`, the inhibition in experiment [1] amounted to 2.16%; in experiment [2], 2.49%; in experiment [3], 1.34%.

As for `CC(O)C1CCCCN1C(=O)c1cccc(-c2ccc(-c3nc4ccccc4[nH]3)s2)c1` (stereo not drawn), the inhibition in experiment [1] worked out at 3.87%; in experiment [2], 5.96%; in experiment [3] it was 5.38%.

With `CCOC(=O)c1ccc(NC(=O)Nc2ccc(-c3ccc(-c4nc5ccccc5[nH]4)cc3)cc2)cc1`, the results for the inhibition in experiment [1], in experiment [2] and in experiment [3] were 3.64%, 3.36% and 3.8%, respectively.

As for `CCNc1cc(C(=O)N[C@@H](Cc2ccccc2)[C@H](O)CNCCC(C)(C)C)c(F)c(N2CCCCS2(=O)=O)c1`, the figures for the inhibition in experiment [1], in experiment [2] and in experiment [3] were 6.09%, -0.44% and 0.33%, respectively.

Regarding `Cc1cccc2nc(-c3cccc(-c4cccc(NC(=O)COc5ccccc5C(N)=O)c4)c3)[nH]c12`, the inhibition is -0.32% in experiment [1], 3.3% in experiment [2] and 2.14% in experiment [3].

In the case of `CCCCCCc1ncc(-c2cc3cc(O)c(-c4ccccc4)cc3oc2=O)s1`, the inhibition in experiment [3] was -5.92%.

In the case of `COc1cc2cc(-c3nc4ccccc4[nH]3)c(N)nc2cc1OC`, the values for the inhibition in experiment [1], in experiment [2] and in experiment [3] were 84%, 91.3% and 67.3%, respectively.

In the case of `CCOc1cc(C)ccc1C1CCN(CCCCNC(=O)c2nc(-c3ccc(C(F)(F)F)cc3)[nH]c2C)CC1`, the inhibition in experiment [1] was 1.65%; in experiment [2], 0.72%; in experiment [3], -0.05%.

As to `COC(=O)c1ccc(C(=O)NCCCCN2CCC(c3ccc4c(c3OC)CCCC4)CC2)cc1-c1ccc(C(F)(F)F)cc1`, the inhibition in experiment [1] was determined as 2.23%; in experiment [2], 1.47%; in experiment [3], 2.29%.

As to `CCOC(=O)N(C)/N=C/[C@H](CCc1ccccc1)NC(=O)[C@H](CC(C)C)NC(=O)c1cc2cccc(OC)c2o1`, the inhibition in experiment [1] was 5.68%; in experiment [2], 3.47%; in experiment [3] it was 5.24%.

Turning to `O=C(NC(=S)NCc1ccncc1)c1ccccc1`, the inhibition in experiment [1] is 2.06%; in experiment [2] it was -1.93%; in experiment [3], 1.6%.
